The structures appear in SMILES notation. Results filed as inconclusive are left out. Activity calls are given as the source filed them. The call rests on the fitted dose curve; in most records, active means well fitted inhibition curve with a large enough effect; inconclusive means small, poorly fitted or top-dose-only effect; inactive means no such curve, though single readings can be large or run the other way.

The record followed here is PubChem BioAssay AID652180 (National Center for Advancing Translational Sciences (NCATS), 2013).

This assay is described as follows: qHTS Assay for Lipid Storage Modulators: 3T3L1 Assay against Probe and Analogs. Conditions: 3T3-L1 lipid droplets, BODIPY imaging, oleic acid, 18-24 h; series mostly up to 46.1 µM; activity change, negative = decreased lipid storage: at the top concentration. An excerpt: Storing lipids as a reservoir for energy or the anabolism of elementary metabolites is a common feature of probably all cells and is conserved from bacteria to humans. The universal cellular lipid storage organelle is the so-called lipid storage droplet (LD). Although ubiquitous, LDs share a simple structure composed of a hydrophobic core that harbors the storage lipids, which is shielded by a droplet-specific phospholipid monolayer to which proteins are attached. The current model of LD biogenesis involves an incorporation of the lipid core into the membrane leaflets of the endoplasmic reticulum (ER) followed by a subsequent budding-like maturation of a LD, which ultimately pinches off. Once released, LD volume can increase by localized lipogenesis or fusion of existing droplets. Storage lipids are re-mobilized enzymatically by lipase activity. Lipase regulation in the adipocyte is heavily studied and involves multiple components including catecholamine signaling, the LD-associated proteins Perilipin and comparative gene identification-58 (CGI-58) and at least two lipases named hormone sensitive lipase (HSL) and adipocyte triglyceride lipase (ATGL). LD regulation outside of the adipocyte is poorly understood and only few components are known. However, there is an urgent need to learn more about ectopic fat depots as mislocalized storage of lipids, for example in the liver or muscle, is an eminent health problem associated with insulin resistance or the metabolic syndrome. We developed a laser-scanning cytometer assay to enable 1,536-well screening and combined the results of the small molecules screen with an RNAi database based on lipid storage. In this assay we tested analogs of the probe against a mammalian cell line (3T3L1), to see if these small molecules could disrupt lipid storage. NIH Molecular Libraries Probe Production Centers Network [MLPCN] NIH Chemical Genomics Center [NCGC] MLPCN Grant: MH085686 Assay Submitter (PI): Mathias Beller, Max-Planck-Institut fur Biophysikalische Chemie
3T3L1 cells were obtained from ATCC (CL-173). 4 uL of cells at 1.25 X 105 cell/mL were dispensed into 1536 well Poly-D-Lysine coated black with clear bottom imaging plates (Corning, #7356) to obtain 500 cells/well, and cultured at 37 °C, 95% humidity, and 5% CO2 overnight. The culture medium used was OPTI-MEM containing 5% fetal bovine serum (FBS). Triacsin C (Sigma-Aldrich T-4540), an inhibitor of long-chain fatty acyl CoA synthetase that blocks synthesis of triglycerides, was used as a positive control for lipid under-storage. A total of 23 nL of compounds dissolved in DMSO at different concentrations were transferred to the assay plates using a Kalypsys 1536-pin tool, the final DMSO concentration was 0.46%. One microliter of oleic acid at 400 uM (Calbiochem, #4954) was added to induce lipid droplet formation in the cells, and the plates were lidded. After 18-24 hours of incubation at 37 °C, 95% humidity, and 5% CO2, cells were fixed (8 % paraformaldehyde in PBS, 30 min, room temperature), washed three times with PBS, then stained for lipid droplet and nucleus using 4uL of PBS solution containing BODIPY lipid dye 493/503 (1:2000 dilution, Life Technologies, #3922) and Hoechst 33342 (1:1000, Life Technologies, #H3570) with Washer dispenser EL406(Biotek). Images were acquired using InCell 2000 (GE). Number of cells, number of lipids and sizes of lipids were analysis using GE Investigator software.
`CCOc1ccc(CCNC(=O)c2ccccc2)cc1OCC`: the Potency is 2350 nM (active). In the case of `CCOc1ccc(CCNC(=O)c2cc3ccccc3n2Cc2ccccn2)cc1OCC`, the Potency was 46.9 nM (active). Same read-out and setting: to `CCOc1ccc(CCNC(=O)c2ccc(Oc3ccccc3)cc2)cc1OCC` belongs 246 nM (active). For `CCOc1ccc(CCNC(=O)c2cc3cnccc3n2Cc2cccc(C)n2)cc1OCC`, the “activity change, negative = decreased lipid storage” value was -20% (inactive).

Consider `CCOc1ccc(CCNC(=O)c2cc3ncccc3n2Cc2cccc(C)n2)cc1OCC`, for which the “activity change, negative = decreased lipid storage” value was -26% (inactive). As for `CCOc1ccc(CCNC(=O)c2cc3sccc3n2Cc2ccc(F)cc2F)cc1OCC`, the Potency was 23.5 nM (active).

In the case of `CCOc1ccc(CCNC(=O)c2cc3ccncc3n2Cc2cccc(C)n2)cc1OCC`, the “activity change, negative = decreased lipid storage” value is -25.1% (inactive).
